# IL-1B inflam inh = qHTS for Inhibitors of Inflammasome Signaling: IL-1-beta AlphaLISA Primary Screen; activity change, % at 57.5 µM; THP-1 LPS/ATP IL-1B secretion, AlphaLISA, 16 h; stronger effect = lower value; AID 743279, 2014; hit rate 4.7% among 360,000; in the data active = activity change below about -50%; inconclusive = mostly about -30% to -49%; also: % is scaled to controls: 0 for no effect and ±100 for the full control effect
#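 THP-1 cells pretreated 1 hr with compounds (up to 57.5 uM final), then stimulated with LPS (250 ng/mL final) plus ATP (1.25 mM final); secreted IL-1B measured by AlphaLISA after 16 hr, decreased signal indicating inhibition.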
# SW480 rereplic = A quantitative high throughput screen for small molecules that induce DNA re-replication in SW480 colon adenocarcinoma cells | Potency, µM (titrated, usually from 46.1 µM), for the others: at the highest dose re-replication activation, usual class: activators | hit rate 1.8% among 340,000 | SW480 DNA re-replication, Hoechst DNA content imaging, 48 h; also: potency is read from the fitted curve at half-maximal effect; % of control where 0% means no effect; nearly all actives have a fitted effect of over 55% in size
#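 Per well, 250 cells were exposed to pinned compound for 48 hr. Nuclear DNA was visualised with Hoechst (40 min, 37 C) and total object intensity recorded by fluorescence scanning.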
# KB-3-1 cytotox = qHTS assay for MDR1-selective chemotherapeutics: Primary screen using the parental adenocarcinoma cell KB-3-1 | KB-3-1 viability, CellTiter-Glo ATP luminescence, 72 h | Potency, µM (series often up to 46.1 µM), actives largely listed as cytotoxic | hit rate 1.4% among 400,000 | AID 1347075, 2019; also: potency is read from the fitted curve at half-maximal effect; % is scaled to controls: 0 for no effect and ±100 for the full control effect; nearly all actives have a fitted effect of over 60% in size
#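 Cells are dispensed, compounds pinned in, plates held at 37 °C for 72 h, then CellTiter-Glo is added and luminescence read after 10 minutes. Cell line: parental KB-3-1 in phenol-red-free DMEM, 10% FBS.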
# MCF10A rerep = A quantitative high throughput screen for small molecules that induce DNA re-replication in MCF 10a normal breast cells; AID 624296, 2012; MCF 10A DNA re-replication, Hoechst nuclear intensity, 48 h; Potency, µM (series often up to 46.1 µM), inactives show at the highest dose activity, positive = re-replication, usual class: activators; hit rate 2.9% among 350,000; also: potency is read from the fitted curve at half-maximal effect; % of control where 0% means no effect; nearly all actives have a fitted effect of over 50% in size
# KB-V1 MDR tox = qHTS assay for MDR1-selective chemotherapeutics: Primary screen using the drug-selected MDR subline cells KB-V1; KB-V1 MDR cells viability, CellTiter-Glo, 72 h; hit rate 3.4% among 400,000; Potency, µM (highest dose often 46.1 µM), most hits filed as cytotoxic; also: potency is read from the fitted curve at half-maximal effect; % is scaled to controls: 0 for no effect and ±100 for the full control effect; nearly all actives have a fitted effect of over 60% in size
#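 Readout: CellTiter-Glo luminescence, 10 min after addition. Cells: KB-V1 MDR subline, 72 h at 37 degrees C with compound. Analysis: corrected, normalized data fitted to concentration-effect curves.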
# * marks the source's active call; other numbers are inactive results; i = inactive; ? = inconclusive; . = not tested or not shown. Compounds with a hit are over-represented: about 9.9% of the library has one in this group of screens. Unless noted, calls follow the shape of the dose curve; as a rule, active = well fitted curve in the direction sought with a large enough effect; inconclusive = small, poorly fitted or top-dose-only effect, or another doubt; inactive = no such curve, though single readings can be large; an effect the other way counts as inactive or inconclusive.
SMILES,IL-1B inflam inh,SW480 rereplic,KB-3-1 cytotox,MCF10A rerep,KB-V1 MDR tox
C#CCOCCOCCOCCNc1nc(N2CCN(C(=O)CCCCCCCCCCNC(=O)[C@H](CCCCN)n3cc(CCCC(=O)O)nn3)CC2)nc(N2CCN(C(=O)CCCCCCCCCCNC(=O)[C@H](CCCCN)n3cc(CCCC(=O)O)nn3)CC2)n1,-3.5,0.0%,i,2.1%,i
Cc1ccc(S(=O)(=O)/N=c2\ccc(Cl)cn2C(F)F)cc1,-4.6,-2.7%,i,-1.4%,i
Cc1sc2ncnc(SCC(=O)c3ccc4c(c3)OCCO4)c2c1-c1ccccc1,0.0,.,i,11.7%,16.4µM*
CC1=C(C(=O)N(C(C)C)C(C)C)CC(CC(=O)NCc2cccc3ccccc23)C(=O)N1CCC1=CCCCC1 (stereo unspecified),-80.3*,.,i,.,?
CCC(CO)Oc1cc(NCc2ccc(Cl)cc2)c2ncn(C(C)C)c2c1 (stereo unspecified),-9.5,?,i,-65.8%,i
CCOc1ccc(N(CC(=O)NCc2ccccc2)C(=O)Cn2nnc(-c3ccc(C)o3)n2)cc1,0.9,-3.3%,i,3.9%,i
CCOc1ccc(N(C(=O)c2ccc(Cl)cc2)S(=O)(=O)c2ccc3c(c2)n(C)c(=O)n3C)cc1,.,.,i,.,i
Cc1ccc(Cl)cc1N1CCN(C(=O)CCS(=O)(=O)c2ccc3c(c2)NC(=O)CO3)CC1,-52.9*,-29.2%,?,?,i
Cc1ccc(-c2nnc(Nc3ccc(O)cc3)c3ccccc23)cc1S(=O)(=O)NCC1CCCO1 (stereo unspecified),.,.,?,.,i
Cc1c(OCC(=O)NC2CC(C)(C)NC(C)(C)C2)ccc2c1oc(=O)c1ccccc12,?,13µM*,i,2.4%,i
O=[N+]([O-])c1ccc(N2CCN(C(=S)NC3CCCCC3)CC2)cc1,-78.4*,12.9%,?,-0.4%,i
Cc1ccc(N=Nc2c(N)[nH]n3c(=O)cc(C)nc23)cc1,-7.6,-15.2%,18.4µM*,?,23.1µM*
CCC(C(=O)NC1CCCC1)N(C(=O)Cn1nnc(-c2ccc(OC)c(OC)c2)n1)C1CCCCC1 (stereo unspecified),?,0.9%,i,3.3%,i
COc1ccc(S(=O)(=O)N2CCC(N3CCN(Cc4ccccc4)C(=O)C3=O)CC2)cc1,.,.,i,.,i
COC(=O)c1ccccc1-c1ccc(/C=N/NC(=O)c2cc3ccccc3o2)o1,-13.2,-0.5%,?,?,13µM*
COc1cc(/C=C(\C#N)c2nc3ccccc3o2)ccc1O,30.6,16.9%,i,18.4µM*,i
CC1CCN(CCCNC(=O)C2CCN(S(=O)(=O)N3CCC4(CC3)OCCO4)CC2)CC1,0.7,-9.1%,i,-2.2%,i
COc1cccc(-c2cc3nc(-c4ccccc4)cc(N4CCCC(O)C4)n3n2)c1 (stereo unspecified),?,14.6µM*,i,18.4µM*,i
Cc1cccc(-n2c(SC(C)C(=O)O)nc3sc4c(c3c2=O)CCCC4)c1 (stereo unspecified),37.8,-14.2%,i,-13.5%,i
CC(C)(c1ccccc1)c1ccc(OCCCN2CCNCC2)cc1,-80.2*,?,?,?,i
Cc1ccc(NC(=O)c2oc3ccc(S(=O)(=O)N4CCCCCC4)cc3c2C)c(C)c1,.,.,i,.,i
O=S(=O)(Nc1nc2ccccc2nc1Cl)c1ccc2ccccc2c1,26.9,2.5%,i,23.1µM*,?
COc1ccc(NS(=O)(=O)c2cccc(C(=O)N/N=C/c3c(F)c(F)c(F)c(F)c3F)c2)cc1,0.0,?,i,18.4µM*,i
CCOc1ccc(CNC(=O)c2ccc3nc(Cc4ccc(OC)cc4)oc3c2)cc1OC,.,.,i,.,i
O=C(Cn1ncc(Cl)c(Cl)c1=O)Nc1ccc2c(c1)OCO2,-99.3*,-2.4%,?,0.731µM*,?
COc1ccc(-c2csc(NC(=O)Cc3cc(OC)c(OC)c(OC)c3)n2)cc1OC,?,2.1%,i,3.1%,6.51µM*

# Source: PubChem
